Reference: PubChem BioAssay AID2284347 (EPA ToxCast)
Results filed as inconclusive are left out. The source made the active and inactive calls. How the source made its calls: active means hit-call score of the fitted dose curve at least 0.9, where 1 is the maximum; inconclusive means response in the unintended direction; inactive means score below 0.9.

These molecules were tested on rainbow trout Peroxisome Proliferator-activated Receptor alpha (PPARa), gene 110490141 (assay: ATG_rtPPARa_EcoTox2: Attagene TRANS-FACTORIAL EcoTox-2 HepG2 Assay for rainbow trout Peroxisome Proliferator-activated Receptor alpha (PPARa)).
Description: ATG_EcoTox2 is a cell-based, multiplexed assay created by modifying the existing Attagene TRANS-FACTORIAL system to include a panel of nuclear receptors from some or all the following species: human (Homo sapiens), african clawed frog (Xenopus laevis), rainbow trout (Oncorhynchus mykiss), japanese medaka (Oryzias latipes), and zebrafish (Danio rerio). The ECOTOX2-FACTORIAL format uses HepG2, a human liver cell line, with measurements taken at 24 hours after chemical dosing in a 24-well plate. ATG_rtPPARa_EcoTox2 is one of 29 assay components calculated in the ATG_EcoTox2 assay. It is designed to make measurements of mRNA induction, a form of inducible reporter, as detected with fluorescence intensity signals by Reverse transcription polymerase chain reaction (RT-PCR) and Capillary electrophoresis technology.The assay endpoint […] was analyzed in the positive analysis fitting direction relative to DMSO as the negative control and baseline of activity. Using a type of inducible reporter, measures of mRNA for gain-of-signal activity can be used to understand the reporter gene at the transcription factor-level as they relate to the gene PPARa. Furthermore, this assay endpoint can be referred to as a primary readout, because this assay has produced multiple assay endpoints where this one serves a reporter gene function. To generalize the intended target to other relatable targets, this assay endpoint is annotated to the nuclear receptor intended target family, where the subfamily is non-steroidal.
Human liver HepG2 cells are transiently transfected with multiple reporter transcription units (MRTUs) in 6-well plates using FuGene 6 reagent (Roche; 3 ml FuGene/1 mg DNA). The MRTU constructs are regulated by a cis-regulating element (promoter). Each RTU expresses a GAL4-UAS that regulates the transcription of a nearby target reporter gene sequence. A major difference between the CIS and TRANS system is that in CIS activities of endogenous TFs are measured, whereas the TRANS assay evaluates changes in activities of exogenous, chimeric NR-Gal4 proteins. […] At the end of 24 hour incubation, total RNA was isolated using TriZol reagent (Invitrogen). The isolated RNA is then reverse-transcribed using oligo(dT) primer and Mo-MLV reverse transcriptase (Invitrogen) with DNAse I (Ambion) treatment for 30 min. The one-tenth of the produced cDNA was amplified by PCR using Taq DNA polymerase (Invitrogen) and two reporter sequence-specific primers. The PCR products were fluorescently labeled by primer extension with 6-arboxyfluorescein (6-FAM) 5'-labeled reporter sequence-specific primer (2 min at 95 C, 20 s at 68 C and 10 min at 72 C) and these products were digested with 5U of HpaI (New England Biolabs) for 2h at 37 C. The fragments were purified using Qiaquick PCR columns (Qiagen), analyzed on an ABI 3130xL genetic analyzer (Applied Biosystems) with peak positions identified by using a set of X-rhodamine (ROX)-labeled MapMarker1000 molecular weight standards (BioVentures). The raw capillary electrophoresis data was processed using Attagraph software (Attagene).
For Cc1ccc(C)c(OCCCC(C)(C)C(=O)O)c1, the AC50 was 10.4 µM (active).
CC(C)OC(=O)C(C)(C)Oc1ccc(C(=O)c2ccc(Cl)cc2)cc1 was tested, and the outcome was “inactive”.
For C[C@]12C=CC(=O)C=C1CC[C@@H]1[C@@H]2C(=O)C[C@@]2(C)[C@H]1CC[C@]2(O)C(=O)CO, the outcome was “inactive”.
C=C(c1ccc(C(=O)O)cc1)c1cc2c(cc1C)C(C)(C)CCC2(C)C was tested, and the outcome was “inactive”.
In the case of Cc1cccc(Nc2cc(Cl)nc(SCC(=O)O)n2)c1C, the AC50 is reported as 25 µM (active).
CC(c1cc2ccccc2s1)N(O)C(N)=O (configuration not stated) was tested, and the outcome was “inactive”.
CN(CCOc1ccc(CC2SC(=O)NC2=O)cc1)c1ccccn1 (configuration not stated) was tested, and the AC50 was 6.15 µM (active).
For Cc1nc(-c2ccc(C(F)(F)F)cc2)sc1C(=O)NCc1ccc(OC(C)(C)C(=O)O)cc1, the AC50 was 0.0823 µM (active).
For C[C@@H]1C[C@H]2[C@@H]3CCC4=CC(=O)C=C[C@]4(C)[C@@]3(F)[C@@H](O)C[C@]2(C)[C@@]1(O)C(=O)COP(=O)(O)O, the outcome was “inactive”.
In the case of CC(C)(Oc1ccc(Cl)cc1)C(=O)O, the outcome is reported as “inactive”.
With CC(C)(Oc1ccc(C2CC2(Cl)Cl)cc1)C(=O)O (configuration not stated) the AC50 was 75.3 µM (active).
In the case of CC(C)(Oc1ccc(CCNC(=O)c2ccc(Cl)cc2)cc1)C(=O)O, the AC50 is reported as 41.3 µM (active).
